Data from PubChem BioAssay AID2417 (National Center for Advancing Translational Sciences (NCATS), 2010).
The campaign covered roughly 140,000 compounds. About 4,300 (3.1%) were called active. About 21% were inconclusive and are not listed. The list comes from a sample in which actives are over-represented; it also holds similar structures and randomly drawn compounds. Values without a mark were called inactive.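 How the source made its calls: active means readout at or below -70, meaning at least 70% loss of cells showing the perinucleolar compartment, a nuclear body marking cancer cells; inconclusive means readout between -30 and a set limit; inactive means the rest.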

assay: High Content Assay for Compounds that inhibit the Assembly of the Perinucleolar Compartment; conditions: PC3M PTB-GFP, PNC prevalence imaging, 16 h; at 10 µM; stronger effect = lower value;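 further: plate controls were DMSO wells for no effect and camptothecin positive control wells for full effect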
Summary of the method: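 Read-out is percentage of cells bearing a perinucleolar compartment, from automated 20x imaging of fixed, Hoechst-stained PC3M PTB-GFP cells. Cells were seeded 4 h, then exposed 16 h to compound (23 nl of library stock) in duplicate plates.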

Row | Compound | activity change (PNC), negative = inhibition
1 | COc1ccccc1N(C(=O)Cn1nnc2ccccc21)C(C(=O)NCc1ccco1)c1ccc(C)o1 (stereo unspecified) | 20.9%
2 | C/C(Cc1ccccc1)=N\NC(=O)CNC(=O)c1cccc(Br)c1 | 19.9%
3 | Cc1ccc(S/C(=N\S(=O)(=O)c2ccc(Cl)cc2)c2ccccc2)cc1 | -26.8%
4 | O=C(C/C(=N\NC(=O)c1ccccc1Br)C(F)(F)F)c1cccs1 | -25.7%
5 | COc1ccc(CNC(=O)CN(Cc2ccc(Cl)cc2)S(C)(=O)=O)cc1 | 48.3%
6 | O=C(Oc1ccccc1C(=S)N1CCCCC1)c1cc([N+](=O)[O-])cc([N+](=O)[O-])c1 | -100% (active)
7 | O=CN1CCN(C2CC(=O)N(c3ccc4c(c3)OCO4)C2=O)CC1 (stereo unspecified) | -6.31%
8 | O=C(CCCN1C(=O)C2C3C=CC(C3)C2C1=O)N1CCN(c2ccccc2)CC1 (stereo unspecified) | -106% (active)
9 | CCOc1ccc2nc(Nc3nc4ccc(NC(C)=O)cc4s3)sc2c1 | 10%
10 | CSCCC(Nc1ccc(S(=O)(=O)N2CCOCC2)cc1[N+](=O)[O-])C(=O)OCC(=O)N(C(C)C)C(C)C (stereo unspecified) | -25.5%
11 | Cc1cc(C)cc(NC(=S)NCCc2c[nH]c3ccccc23)c1 | 22.2%
12 | CCN1CN(Cc2ccccc2)CNC1=S | -4.78%
13 | CCC1C=C(c2ccccc2)C=CN=C1N(CC)CC (stereo unspecified) | -9.28%
14 | O=C(Nc1ccn(Cc2ccccc2)n1)c1n[nH]c([N+](=O)[O-])c1Cl | 5.38%
15 | O=C(NCCNc1ccc([N+](=O)[O-])cc1)c1cccc2c(Br)cccc12 | -86.3% (active)
16 | CCc1ccc2c(c1)C(c1ccc([N+](=O)[O-])cc1)=NNC(c1ccccc1)=N2 | 34.2%
17 | Cc1cc(OCCN2CCCC2)ccc1C(C)C | -100% (active)
18 | N#Cc1ccc(N2Cc3ccccc3/C2=N/C(=O)Nc2ccc(Cl)cc2)cc1 | 16.1%
19 | CC(C)C(C)NC(=O)COc1ncnc2ccccc12 (stereo unspecified) | 23%
20 | Cc1csc(=Nc2ccccc2)n1CCO | -25.4%
21 | CC(=O)Oc1cccc(N2C(=O)C3CC=C(Cl)CC3C2=O)c1 (stereo unspecified) | -0.248%
22 | CCc1nnc(NC(=O)C2CCCN2S(=O)(=O)c2ccccc2)s1 (stereo unspecified) | 0.753%
23 | COc1ccc(C(=O)Nc2ccc3c(c2)OCO3)cc1OC | 5.14%

Row | Compound | activity change (PNC), negative = inhibition
24 | CC1Cc2nc(SCC(=O)Nc3ccccc3F)n(C)c(=O)c2S1 (stereo unspecified) | -100% (active)
25 | CC(=O)NCCC(=O)Nc1nc(C)c(Cc2ccc3c(c2)OCO3)s1 | 32.2%
26 | O=C(CN1CCN(C2CCCCC2)CC1)Nc1ccccc1N1CCCCC1 | -8.13%
27 | CCCSc1nc2[nH]ncc2c(=O)[nH]1 | 26.1%
28 | O=C(Cc1ccccc1)NC(=S)Nc1ccc(N2CCCCC2)cc1 | -26.1%
29 | CCn1cc(CNC(=O)c2cc([N+](=O)[O-])c(C)c([N+](=O)[O-])c2)cn1 | 4.07%
30 | COc1ccccc1NC(=O)CCCc1c[nH]c2ccccc12 | -4.48%
31 | O=C1OC(c2ccc(Cl)cc2)=N/C1=C\c1cccnc1 | 41.2%
32 | O=C(/C=C/c1cnc2ccccc2n1)NC1CCCCCC1 | -24.3%
33 | CCOC(=O)/C(=N\Nc1cc(Cl)ccc1Cl)N1CCN(C)CC1 | -27.3%
34 | Cc1ccccc1CN(c1ccc(C(=O)NCC2CCCO2)cc1)S(C)(=O)=O (stereo unspecified) | -1.65%
35 | COc1ccc(C(=O)Nc2ccc(CN3CCOCC3)cc2)cc1 | -12.7%
36 | CCC1(CC)Cc2ccccc2-c2nc3ccccc3c(=O)n21 | 35.3%
37 | O=C(/C=C/c1c(Cl)cccc1Cl)NCc1ccccc1 | -1.54%
38 | CN(CC(=O)Nc1ccc(S(=O)(=O)N2CCCC2)cc1)Cc1ccc(Cl)c(Cl)c1 | 14.3%
39 | CS(=O)(=O)N(CC(=O)N1CCN(Cc2ccc3c(c2)OCO3)CC1)c1ccc2c(c1)OCO2 | -4.43%
40 | Cc1ccc(C(=O)c2c(NC(=O)c3ccccc3)sc(C)c2C)cc1 | 71.1%
41 | CN(C)/C(=N\OC(=O)c1ccccc1)c1nonc1N | 6.05%
42 | O=C(NNC(=S)NCc1ccccc1)c1ccc(OC(F)F)cc1 | -4.88%
43 | Cc1onc(-c2ccccc2Cl)c1C(=O)NCCn1ccc2ccccc21 | -12.7%
44 | COc1cc(C)nc(N2CCCC(C(=O)NCC(C)C)C2)n1 (stereo unspecified) | -100% (active)
45 | Cc1c(C2=CCN(S(=O)(=O)c3ccc(Cl)cc3)CC2)c2ccccc2n1C | 30.7%
46 | CC(=O)NC1=NN(C(C)=O)C(C)(CCS(=O)(=O)c2ccc(Cl)c(Cl)c2)S1 (stereo unspecified) | 72.1%

Row | Compound | activity change (PNC), negative = inhibition
47 | O=[N+]([O-])c1ccc(NCCCO)c(C(F)(F)F)c1 | 59.3%
48 | CCc1ccc(Oc2coc3cc(OC(=O)c4cc5ccccc5oc4=O)ccc3c2=O)cc1 | 2.64%
49 | CCC(C)(C(=O)Nc1ccccc1C)N(C(=O)CNC(C)=O)c1ccc(C)cc1 (stereo unspecified) | -15.4%
50 | Cc1ccc(OCC(=O)N/N=C\c2ccco2)c(C)c1 | 54.4%
51 | CCOC(=O)c1c(-c2ccc(C)cc2C)csc1NC(=O)CSc1nnnn1C | -85.2% (active)
52 | O=S(=O)(/N=C(/Nc1ccccn1)c1ccccc1)c1ccc(Cl)cc1 | -25.2%
53 | CC(C)CNC(=S)NNC(=O)c1nn(C)cc1Cl | -100% (active)
54 | O=C(OCC(O)C(O)COC(=O)c1ccccc1)c1ccccc1 (stereo unspecified) | -83.5% (active)
55 | Cc1ccn(-c2cccc(-n3ccc(C)n3)n2)n1 | -4.25%
56 | CC1(C)C(=O)Nc2ccccc2N1C(=O)COC(=O)Cn1cnc2ccccc2c1=O | -28.4%
57 | COC(=O)C1=C(C(=O)OC)C2(OC1c1ccc(Br)cc1)C(=O)c1ccccc1C2=O (stereo unspecified) | -100% (active)
58 | COc1ccc(C(=O)Nc2ccc(S(=O)(=O)NC(C)C)cc2)cc1 | -112% (active)
59 | Cc1nn(-c2ccccc2)c(-n2cccc2)c1C(=O)O | 4.84%
60 | CS(=O)(=O)N(Cc1ccc(Cl)cc1)c1ccc(C(=O)NCCSCc2ccco2)cc1 | 22.9%
61 | CCC1(C(=O)c2ccccc2)C(c2cccc([N+](=O)[O-])c2)C1(C(=O)OC)C(=O)OC (stereo unspecified) | -9.15%
62 | COc1ccc(C(=O)COC(=O)c2ccc3ccccc3n2)cc1 | -89.8% (active)
63 | Nc1cccc(CCc2nc3ccccc3[nH]2)c1 | -19.2%
64 | CC(=O)NC1=NN(C(C)=O)C(C)(c2ccc(C)cc2)S1 (stereo unspecified) | 54.1%
65 | CCc1cccc(CC)c1NC(=O)COc1ccccc1C(=O)c1cc(C#N)c(=O)n(C2CCCCC2)c1 | -12.2%
66 | CC1CCCN(S(=O)(=O)c2ccc(N(C(=O)c3cnccn3)C(C(=O)NC3CCCCC3)c3cccs3)cc2)C1 (stereo unspecified) | 13.4%
67 | CCOC(=O)C1CCN(c2ncnc3c2oc2ccc(Br)cc23)CC1 | 11.1%
68 | O=C(CNCCO)NC12CC3CC(CC(C3)C1)C2 | 20.6%
69 | CSc1ccc(/C=C/C(=O)NC23CC4CC(CC(C4)C2)C3)cc1 | 11.8%

Row | Compound | activity change (PNC), negative = inhibition
70 | CCn1c(COc2cccc(OC)c2)nnc1SCC(=O)N1CCOCC1 | -11.5%
71 | Cc1ccc(Nc2cc(C)nc3c(C)ccc([N+](=O)[O-])c23)cc1 | 23%
72 | O=C(O)c1cccc(N=NN2CCCCCC2)c1 | 12.1%
73 | N#C/C(=C/c1ccc(N2CCOCC2)o1)C(=O)N1CCOCC1 | 61.9%
74 | CCOC(=O)C1=C(C)NC(=O)NC1c1ccccc1 (stereo unspecified) | 2.37%
75 | O=C(CSc1nnc(SCc2ccc(Cl)cc2)s1)N/N=C/c1ccccc1Cl | -24.9%
76 | O=C(NC(CC(=O)N1CCN(c2ccccc2)CC1)c1ccccc1)c1ccccc1Cl (stereo unspecified) | -9.01%
77 | CCS(=O)(=O)Nc1ccc(C2=NN(S(=O)(=O)c3ccc(F)cc3)C(c3ccco3)C2)cc1 (stereo unspecified) | 13.9%
78 | O=C(/C=C/c1cccc([N+](=O)[O-])c1)NCCSCc1ccco1 | -113% (active)
79 | COc1ccc(S(=O)(=O)N2CCCCC2)cc1Br | -11%
80 | O=C(CN1CCN(S(=O)(=O)c2ccc(Br)cc2)CC1)Nc1ccccc1C(=O)c1ccccc1 | 41.1%
81 | COc1ccc(S(=O)(=O)Nc2ccc(S(=O)(=O)N3CCCCC3)cc2)cc1OC | -88.7% (active)
82 | COc1ccc(-c2ccnc(SCC(=O)N3CCOCC3)n2)cc1 | -100% (active)
83 | N/C(=N\OC(=O)N1c2ccccc2Sc2ccccc21)c1ccc(Br)cc1 | -113% (active)
84 | COc1cc(/C=N/NC(=O)Nc2ccccc2)ccc1OCCOc1ccccc1C | -16.5%
85 | CC1CN(S(=O)(=O)c2ccccc2)C(C)CN1S(=O)(=O)c1ccccc1 (stereo unspecified) | -100% (active)
86 | Cc1ccc(-c2csc(NNC(=O)c3ccccc3)n2)cc1 | -13.8%
87 | CCOC(=O)C1C(=O)NC(N2CCN(c3ccccc3)CC2)=NC1c1ccco1 (stereo unspecified) | -90% (active)
88 | Cc1scc(C(=O)NNC(=S)NCC(C)C)c1C | -6.46%
89 | COc1ccc(/C=N/Nc2nc3ccccc3c(=O)[nH]2)cc1 | 25.5%
90 | CCN(CC)c1ccc(S(=O)(=O)N2CCOCC2)cc1NC(=O)CSc1cccc[n+]1[O-] | 11.8%
91 | CC(C)CNC(=O)c1cc(-c2ccc(Br)cc2)on1 | -2.59%
